Only some compounds are listed: those with a hit (about 4.6% of all), similar ones and a draw of the others.
ssDAF-12 act = activators of S. stercoralis DAF-12 nuclear receptor; activation, % at 6.8 µM; AID 652126; 370,000 compounds, 1% hits; HEK293 ssDAF-12/GRIP1 lit1-tk-luc reporter, luminescence; % of 3 µM dafachronic acid response;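 active = activation above the mean over all tested compounds plus 3 SD, cut at about 0.9% in these data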
hcDAF12 agonist = activates DAF-12 receptor from parasite H. contortus. HEK293 hcDAF-12 lit1-tk-luc reporter, luminescence; 0% DMSO, 100% Δ7-dafachronic acid. activation, % at 6.8 µM. 370,000 compounds, 1.4% hits. AID 652067;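 active = activation above the mean of all tested compounds plus 3 SD, cut at about 5.5% in these data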
hgDAF-12 ag = agonists of H. glycines DAF-12 nuclear receptor | HEK293 GAL4-hgDAF12 UAS-luciferase reporter, agonist luminescence; normalized to butyrate control | activation, % at 6.8 µM | 370,000 compounds, 1.8% hits;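 active = activation above a cutoff set at the mean of all screened compounds plus 3 SD, cut at about 10% in these data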
DAX1 inh-1 = NR0B1 (DAX1) inhibition. inhibition, % at 6.75 µM. 340,000 compounds, 0.99% hits. HEK293 Gal4-DAX1 luciferase reporter, luminescence;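 active = inhibition above the mean over all tested compounds plus 3 SD, cut at about 4.2% in these data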;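 also: inhibition shows as a rise in luminescence from relieved DAX1 repression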
Wee1 degr inh = inhibitors of human Wee1 degradation | P30291 | HeLa Luc-Wee1K328M stability, luciferase luminescence; 100% = proteasome inhibitor MG132 effect | reporter increase, % at 5 µM | 220,000 compounds, 1.2% hits;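 active = activation above the mean of all tested compounds plus 3 SD, set per screening run, cut at about 8.8% in these data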;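 also: cells exposed to compound for 20 h before luminescence read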
Target sequence (P30291 whole entry K328M): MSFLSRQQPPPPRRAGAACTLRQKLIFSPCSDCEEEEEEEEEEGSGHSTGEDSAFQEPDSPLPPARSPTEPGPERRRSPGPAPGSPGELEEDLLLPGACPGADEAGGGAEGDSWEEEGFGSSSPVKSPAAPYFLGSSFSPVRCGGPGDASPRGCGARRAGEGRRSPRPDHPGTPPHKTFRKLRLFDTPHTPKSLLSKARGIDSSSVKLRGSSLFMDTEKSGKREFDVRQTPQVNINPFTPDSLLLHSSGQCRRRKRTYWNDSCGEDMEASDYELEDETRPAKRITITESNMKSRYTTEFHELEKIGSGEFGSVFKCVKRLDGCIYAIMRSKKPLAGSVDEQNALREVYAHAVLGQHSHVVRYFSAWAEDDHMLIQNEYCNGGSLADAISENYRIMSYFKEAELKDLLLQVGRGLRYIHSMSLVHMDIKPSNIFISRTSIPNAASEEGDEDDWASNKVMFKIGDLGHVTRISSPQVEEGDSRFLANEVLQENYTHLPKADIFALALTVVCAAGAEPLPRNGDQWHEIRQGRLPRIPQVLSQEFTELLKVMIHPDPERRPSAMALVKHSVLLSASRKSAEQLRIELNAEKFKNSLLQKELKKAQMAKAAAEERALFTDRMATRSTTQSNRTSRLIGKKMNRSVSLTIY
DAX1 inh-2 = DAX1 (NR0B1) inhibition, primary screen. inhibition, % at 6.8 µM. AID 652010. 370,000 compounds, 1.1% hits. HEK293T StAR-luciferase reporter, SF-1/DAX-1 repression relief;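 active = inhibition above the mean over all tested compounds plus 3 SD, cut at about 3.6% in these data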;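 also: higher inhibition means more luminescence from relief of DAX-1 repression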
Each line names hits and unclear results; the compound was inactive in the other large screens.

c1ccc(CCn2nnnc2CN2CCCc3ccccc32)cc1	hcDAF12 agonist 5.8
O=C(N/C(=C\c1ccccc1)C(=O)N1CCOCC1)c1ccccc1Cl	none (no result: Wee1 degr inh)
COc1ccc(C(C)=O)cc1CN1C(=O)NC(CC(C)C)C1=O (centres undefined)	DAX1 inh-1 4.4
O=C(NCc1ccccc1)[C@H]1CCCN1C(=O)[C@H]1CCCN1C(=O)c1ccc(F)c(C(F)(F)F)c1	none (no result: DAX1 inh-1, Wee1 degr inh)
CN(NS(=O)(=O)c1ccc(Cl)cc1)c1cnn(C)c(=O)c1Cl	Wee1 degr inh 9.9
C[C@H]1CN([C@@H](C)CO)S(=O)(=O)c2ccc(Br)cc2O[C@H]1CN(C)C(=O)c1cccnc1	none (no result: Wee1 degr inh)
CN(CC(O)COCc1ccccc1F)C1CCCCC1 (centres undefined)	none
O=C(CSc1nnc(-c2cccnc2)o1)c1cc2ccccc2oc1=O	hgDAF-12 ag 12
Cn1ccnc1Sc1ccc(/C=N/NC(=O)c2ccccc2[N+](=O)[O-])cc1[N+](=O)[O-]	none
CN(C)C1=NCCN1CC1CCCC1	ssDAF-12 act 1.2 (no result: Wee1 degr inh)
N#Cc1cccc(NC(=O)OCCN2C(=O)CCC23CCC(c2ccccc2)CC3)c1 (centres undefined)	none (no result: DAX1 inh-1, Wee1 degr inh)
CC(=O)Nc1ccc(C(=O)N2CCCC(c3cc(C(=O)NCc4ccccc4)no3)C2)cc1 (centres undefined)	none (no result: DAX1 inh-1, Wee1 degr inh)
COc1ccc(NC(=O)CN2CCN(c3ccccc3)CC2)cc1	hgDAF-12 ag 12
CC(C)C[C@@H]1CN(CCCC[C@H]2CNC(=O)C(=O)N2CCC2CCCCC2)C(=O)C(=O)N1CCc1ccc(O)cc1	none (no result: DAX1 inh-1, Wee1 degr inh)
O=C1/C(=C/N(C(=O)c2ccco2)c2ccc(Cl)cc2)Sc2ccccc21	Wee1 degr inh 9.4 (no result: ssDAF-12 act, hcDAF12 agonist, hgDAF-12 ag, DAX1 inh-2)
CCCc1nnn(S(=O)(=O)c2ccc([N+](=O)[O-])cc2)c1CCC	DAX1 inh-1 5.0 (no result: Wee1 degr inh)
O=C(c1cccc(S(=O)(=O)N2CCCCC2)c1)N1CCc2ccccc21	hcDAF12 agonist 5.9
O=C(Nc1nnc(SCc2ccccc2F)s1)c1ccco1	none
CCc1ccc(NC(=O)c2ccccc2Br)cc1	hgDAF-12 ag 12, DAX1 inh-1 5.9
NC(=O)c1ccc(NC(=O)c2ccc3c(c2)OCO3)cc1	none
Cc1ccccc1OCCOc1cccc(/C=N/NC(=O)Cc2nnc(N)s2)c1	hgDAF-12 ag 12.3
COC/C=C/C1=CC2=CC(=O)C(C)(OC(=O)c3cnc4ccccc4n3)C(=O)C2=CN1CCCCO (centres undefined)	DAX1 inh-1 4.2 (no result: Wee1 degr inh)
CC(Sc1nnc(-c2ccccc2F)n1C)C(=O)NC1CCCCC1 (centres undefined)	none (no result: Wee1 degr inh)
Cc1cccc(NC(=O)CCc2nc3sc4c(c3c(=O)[nH]2)CCCC4)c1	none (no result: Wee1 degr inh)
Cc1ccc(C2=NOC(=O)/C2=C\c2ccc(C)o2)cc1	DAX1 inh-1 5.8
CC(C)(COC(=O)c1ccccc1)N1CC2CCC(C1)O2	none (no result: Wee1 degr inh)
CN(C)S(=O)(=O)c1cccc(NC(=O)COC(=O)c2cccc(S(=O)(=O)N3CCc4ccccc4C3)c2)c1	Wee1 degr inh 11
CCCCOCCCNC(=O)C[C@H]1C(=O)N(Cc2ccc(OC)cc2)C2=CCCCC[C@@]21C(=O)OC	none (no result: DAX1 inh-1, Wee1 degr inh)
COc1ccccc1CNC(=O)c1cc(-c2cc(F)ccc2OC(C)C)n[nH]1	none (no result: DAX1 inh-1, Wee1 degr inh)
C[C@H](CO)N1C[C@H](C)[C@@H](CN(C)S(=O)(=O)c2cccs2)Oc2c(NS(=O)(=O)c3ccc(F)cc3)cccc2C1=O	none (no result: Wee1 degr inh)
CC1CCC(NC(=O)C2c3ccccc3C(=O)N2CCCN2CCOCC2)CC1 (centres undefined)	ssDAF-12 act 1.0, DAX1 inh-1 4.7
COCCOCCn1c(CCCO)nc2ccccc21	none
COc1ccc(S(=O)(=O)N2CCC3CC2c2c(-c4ccc(C(F)(F)F)cc4)cccc23)cc1 (centres undefined)	none (no result: DAX1 inh-1, Wee1 degr inh)
COc1cc(-c2c(C(=O)c3ccccc3)[nH]c(N)c2C(=O)NCCc2c[nH]c3ccccc23)ccc1F	none (no result: DAX1 inh-1, Wee1 degr inh)
CNS(=O)(=O)c1ccc(CNC[C@H]2O[C@@H](n3cnc4c(=O)[nH]c(N)nc43)[C@H](O)[C@@H]2O)cc1	none (no result: DAX1 inh-1, Wee1 degr inh)
CC(=O)Nc1nc2c(F)cccc2s1	none
CCN1CCCc2cc(CN(CCN3CCOCC3)C(=S)Nc3ccc(OC)c(Cl)c3)ccc21	Wee1 degr inh 10
O=C(COC(=O)CCc1ccc(S(=O)(=O)N2CCOCC2)cc1)Nc1ccccc1[N+](=O)[O-]	hcDAF12 agonist 5.6 (no result: Wee1 degr inh)
Cc1ccc(CCNC(=O)CC2Oc3ccc(C)cc3NC2=O)cc1 (centres undefined)	DAX1 inh-1 11
COC(=O)c1ccc(N2CCCCC2)c(N)c1	DAX1 inh-2 3.7
CCN1C/C(=C\c2cccc(C)c2)c2nc3ccccc3c(C(=O)O)c2C1	none (no result: ssDAF-12 act, hcDAF12 agonist, hgDAF-12 ag, DAX1 inh-1, DAX1 inh-2)
CCCCCCCCN1C(=O)[C@@H](CC(=O)NCCCOC)C[C@@]2(C(=O)OC)C1=C[C@H](C(C)C)O[C@@H]2C1CC1	none (no result: DAX1 inh-1, Wee1 degr inh)
Cc1ccccc1NC(=S)NNC(=O)c1ccoc1C	none
O=C(Nc1ccccc1Cl)c1cccs1	none
N#Cc1ccc(-c2nc3ccc(Cl)cn3c2Cc2ccccc2C(F)(F)F)cc1	none (no result: DAX1 inh-1, Wee1 degr inh)
CCOc1cccc(/C=C/c2ccc3cccc(O)c3n2)c1O	hcDAF12 agonist 5.8, hgDAF-12 ag 10 (no result: Wee1 degr inh)
O=C(O)c1cccc(Br)c1	none (no result: Wee1 degr inh)
CCCCC1(C)Nc2ccccc2-c2nc3ccccc3n21 (centres undefined)	hgDAF-12 ag 11
Cc1cc(C(=O)OCC(=O)Nc2cccc(S(=O)(=O)N(C)C)c2)c2ccccc2n1	Wee1 degr inh 11
O=C(O)c1ccccc1-c1cn2cc(Cl)ccc2n1	none
Cc1ccc(NC(=O)O/N=C/c2ccc(N(C)C)cc2)cc1	hgDAF-12 ag 13 (no result: Wee1 degr inh)
O=C(Nn1cnnc1)c1ccc(Cl)c(Cl)c1	DAX1 inh-1 6.2 (no result: Wee1 degr inh)
NC(=O)c1c(NC(=O)c2ccccc2C(=O)O)sc2c1CCCC2	none (no result: Wee1 degr inh)
Cc1cccn2cc(-c3ccc4c(c3)NC(=O)CO4)nc12	none
COCC(=O)OCC(=O)Nc1cc(C)c(C)cc1[N+](=O)[O-]	Wee1 degr inh 17
CCOC(=O)C1=NOC(C(=O)NC2CCCC2)(C(=O)c2ccc(OC)cc2)C1 (centres undefined)	none (no result: DAX1 inh-1, Wee1 degr inh)
CC(NC(=O)Nc1ccc(Cl)cc1)C(c1cccs1)N1CCOCC1 (centres undefined)	ssDAF-12 act 1.5
COc1ccccc1NC(=O)CSc1nnc(Cc2ccccc2)o1	none
C=CCOC(=O)Nc1nc(CCNC(=O)OC(C)(C)C)c(C(=O)OC)s1	none (no result: DAX1 inh-1, Wee1 degr inh)
Cn1cc(CN2CCc3c([nH]c4ccccc34)C2C(C)(C)C)cn1 (centres undefined)	hcDAF12 agonist 5.9
O=C(CN1CCCC1c1cccs1)Nc1cc(S(=O)(=O)N2CCCCC2)ccc1Cl (centres undefined)	none (no result: Wee1 degr inh)
O=C(O)c1ccccc1NC(=O)C1CCCO1 (centres undefined)	none
CN(C)C(=O)c1nc2ccccc2s1	hcDAF12 agonist 6.5
CCOC(=O)[C@]12CCCC=C1N(CCC1=CCCCC1)C(=O)[C@H](CC(=O)NCc1cccs1)C2	none (no result: DAX1 inh-1, Wee1 degr inh)
CC1(c2ccccc2)NC(=O)N(CC(=O)NCC2CCCO2)C1=O (centres undefined)	none (no result: Wee1 degr inh)
O=C1CC=Nc2ccc([N+](=O)[O-])cc21	none (no result: Wee1 degr inh)
Cc1cccc(CN2CCN(C3CN(Cc4ccc(F)cc4)S(=O)(=O)C3)CC2)c1 (centres undefined)	none (no result: DAX1 inh-1, Wee1 degr inh)
